Screening results: PubChem, National Center for Advancing Translational Sciences (NCATS)
In the library only some 7.5% were active in any assay of this set; here they are far more common.
SMN2 splice up – SMN2 splice variant enhancement. HEK293 SMN2-luciferase splicing reporter, luminescence, 30-36 h. Potency, µM (series often up to 46.1 µM), for inactives: top-dose activity change, positive = activation, actives largely listed as activators. 210,000 tested, 2.8% active; also: % of control where 0% means no effect; nearly all actives have a fitted effect of over 55% in size
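HEK293 cells carry an SMN2 […]–luciferase reporter in which exon 7 inclusion puts luciferase in frame. Cells were plated 10-12 h before compound addition, then incubated 30-36 h at 37C. ONE-Glo luminescence was read; sodium butyrate at 4.5 mM final served as control.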
Rab9 promoter act – activates the Rab9 promoter; Huh7 Rab9 promoter-luciferase reporter, luminescence, 24 h; Potency, µM (highest dose often 9.22 µM), for the others: at the top dose activation, negative = inhibition, actives largely listed as activators; 320,000 tested, 2.8% active; also: % of control where 0% means no effect; nearly all actives have a fitted effect of over 60% in size
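Measured in stably transfected Huh7 cells bearing a Rab9 promoter–luciferase construct: 24 h compound treatment at 37 °C, followed by luminescence detection.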
FLuc counter – counter-screen for miR-21 project: firefly luciferase inhibitors or activators; purified FLuc, Km substrates, luminescence inhibition; Potency, µM (top dose mostly 57.5 µM), inactives show at the top dose activity change, negative = inhibition, hits mostly inhibitors; 360,000 tested, 6.9% active; AID 588342;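 also: plate controls were vehicle for no effect and reference inhibitor for full effect; nearly all actives have a fitted effect of over 55% in size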
Target sequence (P08659 whole entry, looked up): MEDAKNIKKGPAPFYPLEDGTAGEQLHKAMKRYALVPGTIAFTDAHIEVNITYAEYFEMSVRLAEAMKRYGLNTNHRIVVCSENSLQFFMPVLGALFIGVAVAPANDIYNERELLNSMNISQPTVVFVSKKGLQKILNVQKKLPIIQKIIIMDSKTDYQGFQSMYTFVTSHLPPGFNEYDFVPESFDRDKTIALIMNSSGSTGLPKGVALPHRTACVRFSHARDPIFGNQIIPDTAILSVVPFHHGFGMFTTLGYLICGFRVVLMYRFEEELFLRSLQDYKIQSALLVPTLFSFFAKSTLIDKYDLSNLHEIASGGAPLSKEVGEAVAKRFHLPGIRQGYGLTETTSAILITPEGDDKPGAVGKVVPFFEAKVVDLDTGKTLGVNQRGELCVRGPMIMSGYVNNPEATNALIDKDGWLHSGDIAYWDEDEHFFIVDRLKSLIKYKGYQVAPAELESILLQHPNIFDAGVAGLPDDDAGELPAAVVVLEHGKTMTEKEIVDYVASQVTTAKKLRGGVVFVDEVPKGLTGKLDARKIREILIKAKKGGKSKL
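Biochemical qHTS of compounds, final roughly 60 µM downward over six points, against 10 nM purified firefly luciferase using Km concentrations of substrates (10 uM D-luciferin, 10 uM ATP) in Tris acetate pH 7.5 buffer; luminescence output.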
ELG1 genotoxic – inducers of genotoxicity in HEK293T ELG1-luciferase cells. HEK293T ELG1-luciferase reporter, luminescence, 16 h. Potency, µM (top dose mostly 46 µM), without a hit: top-dose activity change, positive = activation, hits mostly activators. 330,000 tested, 1.3% active. AID 504466; also: % of control where 0% means no effect; nearly all actives have a fitted effect of over 60% in size
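After overnight (16 hr) compound treatment at 37 °C, ELG1-luciferase HEK293T cells were lysed with ONE-Glo; luminescence quantified 30 min later at room temperature.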
NPC1 prom act – activates the NPC1 promoter; AID 485313; Potency, µM (doses to about 9.22 µM), without a hit: at the highest dose activation, usual class: activators; 320,000 tested, 2.4% active; Huh7 NPC1 promoter luciferase reporter, 24 h; also: % of control where 0% means no effect; nearly all actives have a fitted effect of over 60% in size
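In 1536-well qHTS, Huh7 cells harboring an NPC1 promoter–luciferase construct received compound for 24 h; activation was quantified by luminescence following luciferase reagent addition.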
KinaseGlo FLuc – counter-screen: inhibitors of Kinase-Glo firefly luciferase. Kinase-Glo luciferase, ATP luminescence, 8 min. Potency, µM (highest dose often 38.3 µM), for the others: at the highest dose activity change, negative = inhibition, actives largely listed as inhibitors. 200,000 tested, 0.28% active; also: % is scaled to controls: 0 for no effect and ±100 for the full control effect; nearly all actives have a fitted effect of over 60% in size
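Recombinant Kinase-Glo luciferase, 10 uM ATP (linear range), luciferin; imidazole pH 7.2 / KCl / MgCl2 / Tween / BSA buffer; 8 min RT; luminescence.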
The depositor's hits bear a star; u = inconclusive; x = no result shown; [ ] = another dose, or the depositor's remark. Calls follow the shape of the dose curve; as a rule, active = well fitted curve in the direction sought with a large enough effect; inconclusive = small, poorly fitted or top-dose-only effect, or another doubt; inactive = no such curve, though single readings can be large; an effect the other way counts as inactive or inconclusive. Potency is read from the fitted curve at half-maximal effect.

SMILES	SMN2 splice up	Rab9 promoter act	FLuc counter	ELG1 genotoxic	NPC1 prom act	KinaseGlo FLuc
CCOC(=O)c1c(NC(=O)CSc2nnc(C)o2)sc(C)c1C	x	8.8%	-2.7%	3.3%	-11.2%	x
Cc1ccccc1NC(=O)Cn1cc(C(=O)c2ccco2)c2ccccc21	-17.6%	x	-6.4%	x	x	x
O=C1C2CC=CCC2C(=O)N1Cc1ccccc1 (stereo unspecified)	-18.1%	-0.3%	2.8%	-0.4%	-3.5%	5.4%
CC(C)(C)c1ccc(C(=O)NCCCNC(=O)c2ccco2)cc1	x	1.3%	15.1µM*	1.7%	-3.7%	x
COc1ccccc1/C=C/C=C1\Oc2c(ccc(O)c2CN2CCN(CCO)CC2)C1=O	24.5%	2.8%	3.79µM*	8.7%	3.0%	-1.9%
Cc1cc(C(=O)CSc2nnc(Nc3ccccc3F)s2)c(C)n1CC1CCCO1 (stereo unspecified)	-9.0%	-2.2%	15.1µM*	-5.7%	-2.8%	13.4%
Oc1ccccc1N=Nc1nc(-c2ccccc2)c(-c2ccccc2)[nH]1	-120.2%	-18.0%	u	-0.1%	-16.7%	-9.4%
COc1ccc(N2Cc3ccccc3C2)cc1Cl	u	u	u	20.6µM*	18.6%	-4.2%
CN(C)/C=N/C(=S)Nc1cc(Cl)cc(Cl)c1	-0.4%	-3.1%[1.84 µM]	1.7%	-0.7%	-1.0%	2.2%
COC(=O)c1ccc2nc(-c3cccc(N)c3)cn2c1	x	1µM*	0.601µM*	u	0.501µM*	-28.4%
O=C(Nc1ccccc1C(=O)O)c1ccc(Cl)c(S(=O)(=O)N2CCOCC2)c1	-10.4%	25.9%	6.75µM*	-6.8%	14.4%	-4.1%
O=[N+]([O-])c1ccc2oc(-c3ccccc3)nc2c1	15.8µM*	2.24µM*	u	u	u	-12.8%
Cc1cccc(NC(=O)N2CCCC2C(=O)Nc2ccccc2)c1 (stereo unspecified)	x	-6.2%	-0.9%	0.0%	-0.6%	2.8%
COc1ccc(-c2csc(N3CCC(C(N)=O)CC3)n2)cc1	x	u	21.3µM*	7.0%	25.6%	x
COCCOC(=O)c1c(C)oc2c1cc(NS(=O)(=O)c1ccc(Cl)c(C)c1)c1ccccc12	-4.5%	x	u	x	x	x
CCCCCC(=O)Nc1cccc(C2=NOC3(C2)C[C@H](C(N)=O)N(C(=O)CCCCC)C3)c1 (stereo partly specified)	x	-6.8%	-4.4%	-8.6%	-3.9%	x
O=C(O)c1ccc(Cl)c(S(=O)(=O)Nc2ccccc2F)c1	x	x	x	x	x	1.4%
CCOC(=O)c1ccc(NCc2nc3ccccc3n2C)cc1	x	3.16µM*	u	27.3%	3.16µM*	x
COC(=O)c1sccc1S(=O)(=O)N(CC(=O)NCc1ccccc1)c1ccc(C)cc1	x	x	4.0%	x	x	x
COc1ccc(C(CC(=O)Nc2cccc(C)c2C)N2Cc3ccccc3C2=O)cc1 (stereo unspecified)	x	x	-15.8%	x	x	x
CC(=O)c1cccc(NC(=O)c2noc3c2CCCC3)c1	2.82µM*	x	10.7µM*	x	x	x
CCOC(=O)CSc1nc2cc(C)ccc2cc1C#N	14.1µM*	1.26µM*	u	u	0.708µM*	-0.3%
CC1=NN(C(N)=S)C(=O)C1N=Nc1ccc(Br)cc1 (stereo unspecified)	x	3.55µM*	6.01µM*	9.2µM*	2.24µM*	x
CCc1nnc(NC(=O)CSc2nc3c(cc2C#N)CCCC3)s1	5.62µM*	0.501µM*	0.849µM*	u	0.891µM*	3.6%
CCCC(=O)Nc1ccccc1NC(=O)c1ccc(OCC)cc1	-9.3%	0.6%	1.2%	-3.3%	-7.5%	1.5%
SMILES	SMN2 splice up	Rab9 promoter act	FLuc counter	ELG1 genotoxic	NPC1 prom act	KinaseGlo FLuc
CCn1c(=O)c([N+](=O)[O-])c(N2CCN(Cc3ccc4c(c3)OCO4)CC2)c2ccccc21	x	-1.4%	-0.5%	-13.6%	-0.1%	x
N/C(=N\OC(=O)COc1cc(Cl)c(Cl)cc1Cl)c1ccncc1	14.1µM*	u	13.5µM*	18.3µM*	u	3.0%
N/C(Cc1ccc(Cl)cc1Cl)=N\OC(=O)Cc1ccc(Cl)cc1	-6.6%[1.84 µM]	-0.4%	-1.1%	2.9%	0.0%	-3.2%
Cc1cc(C)c(NN=c2c(=O)c3ccccc3c2=O)c(C)c1	12.6µM*	1.78µM*	0.953µM*	u	2.82µM*	-4.1%
COc1ccc(CNc2ccc(C)c(C)c2)cc1	25.3%	u	15.1µM*	u	u	1.3%
CC1=NN(C(N)=S)C(=O)C1N=Nc1ccccc1 (stereo unspecified)	23.6%	24.9%	23.9µM*	u	-50.1%	-0.9%
O=C(/C=C/c1ccc([N+](=O)[O-])cc1)NC1CC2CCC1C2 (stereo unspecified)	15.1%	13.2%	u	9.5%	-0.6%	-1.6%
COc1ccc(OC)c(CNC(=O)c2ccc(C)c(NC(=O)c3nsc4ccccc34)c2)c1	x	x	-4.5%	x	x	x
CCOc1ccc(N/C=C/C(=O)c2ccc3ccccc3c2)c([N+](=O)[O-])c1	2.51µM*	2µM*	0.849µM*	15.9%	2µM*	7.1%
CCN1C(=O)c2ccccc2S(=O)(=O)c2ccc(C(=O)NCc3ccccc3Cl)cc21	3.6%	x	4.0%	x	x	x
O=C(COc1ccccc1)NNC(=O)c1cc2ccccc2o1	-12.6%	0.7%	-10.9%	0.7%	0.6%	-0.7%
COc1ccc2oc(=N)c(C(=O)Nc3ccccc3Cl)cc2c1	x	2.51µM*	0.536µM*	u	3.55µM*	x
CCC(C(=O)NCCc1ccc(Cl)cc1)n1ccc2cc(S(=O)(=O)N3CCCCC3)ccc21 (stereo unspecified)	x	x	1.9%	x	x	x
Cc1nc2c(sc3nc4c(cc32)COC(C)(C)C4)c(=O)n1Cc1ccccc1	-35.6%	u	23.9µM*	u	25.6%	-1.6%
Cc1ccccc1C(=O)Nc1ccc(NC(=O)c2cccs2)cc1	3.55µM*	x	u	x	x	x
O=C(NCCc1ccccc1)c1noc2c1CCCCC2	u	3.55µM*	8.49µM*	u	2.51µM*	-4.2%
COc1ccc(/C=N\NC(=O)C2COc3ccccc3O2)cc1O (stereo unspecified)	x	-3.1%	23.9µM*	6.8%	-0.7%	x
COc1ccc(OCC(=O)Nc2cccc(OC)c2)cc1	x	-3.6%	-15.2%[2.3 µM]	u	1.9%	-12.7%
Cc1cc(C)nc(SCC(=O)N/N=C/c2cc(C)n(-c3ccccc3C)c2C)n1	-14.0%	-1.3%	16.9µM*	-1.2%	-0.3%	-1.8%
Cc1cccc(NC(=O)CSc2nc3ccccc3nc2N2CCOCC2)c1C	4.5%	x	0.8%	x	x	x
COc1ccc(S(=O)(=O)Nc2cccc(-c3ccc(N4CCOCC4)nn3)c2)cc1F	x	x	6.75µM*	x	x	x
C=C1c2ccccc2O[C@H](C(=O)OCC)[C@@H]1CC(C)(C)c1ccccc1	x	x	x	x	x	1.7%[39.9 µM]
CCn1c(=O)c2cc(C(=O)NC3CCC(C)CC3)sc2c2ccccc21 (stereo unspecified)	-2.8%	x	-1.3%	x	x	x
CCn1c(SCCOc2ccc(Cl)cc2)nnc1-c1cccs1	-23.4%	0.4%	-1.6%	-13.1%	-2.0%	11.5%
COc1ccc(N(C)S(=O)(=O)c2cccc(C(=O)Nc3nc(C)c(C(C)=O)s3)c2)cc1	x	4.0%	-17.5%	0.1%	2.4%	x
